In the supplement of paper PMC6555819:

Key:
Experiment in all cases: PBM binding z-score (relative to random genomic background probes); higher = stronger binding; sequences stand for … in GC…GCGATTGACAGCGTAGAATGAAGG
[1] = test system: FXR:RXRa (NR concentration 270 nM, RXRa partner concentration 90 nM)
Method in brief: (§1)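 For binding z-scores, the reference was random background probes on custom Agilent 4×180K protein-binding microarrays. These arrays were incubated 1 h with ligand-free nuclear receptor dimers in PBS pH 7.4, 2% milk, 0.02% Triton X-100, 1 mM DTT, 0.2 mg/mL BSA and 0.4 mg/ml salmon testes DNA. Fluorescence was scanned after antibody detection of each partner (one per run) and regression-normalized.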

[2] = test system: LXRa:RXRa (NR concentration 270 nM, RXRa partner concentration 90 nM)
Method in brief: as §1

[3] = test system: LXRa homodimer (NR concentration 270 nM)
Method in brief: as §1

[4] = test system: LXRb:RXRa (NR concentration 270 nM, RXRa partner concentration 90 nM)
Method in brief: as §1

[5] = test system: LXRb homodimer (NR concentration 270 nM)
Method in brief: as §1

[6] = test system: PPARa:RXRa (NR concentration 270 nM, RXRa partner concentration 90 nM)
Method in brief: as §1

[7] = test system: PPARg:RXRa (NR concentration 180 nM, RXRa partner concentration 90 nM)
Method in brief: as §1

[8] = test system: PPARg:RXRa 270nM:90nM, anti-RXR (NR concentration 270 nM, RXRa partner concentration 90 nM)
Method in brief: as §1

[9] = test system: PPARg:RXRa 30nM:10nM, anti-RXR (NR concentration 30 nM, RXRa partner concentration 10 nM)
Method in brief: as §1

[10] = test system: PPARg:RXRa 90nM:30nM, anti-RXR (NR concentration 90 nM, RXRa partner concentration 30 nM)
Method in brief: as §1

[11] = test system: PPARg:RXRa DBDmut IVT, anti-RXR (DBD mutation: RXRa K156A/R161A, NR concentration 270 nM, RXRa partner concentration 90 nM)
Method in brief: as §1

[12] = test system: PPARg:RXRa IVT, anti-PPARg (NR concentration 270 nM, RXRa partner concentration 90 nM)
Method in brief: as §1

[13] = test system: PPARg DBDmut:RXRa IVT, anti-PPARg (DBD mutation: PPARg1 K132A/R137A, NR concentration 270 nM, RXRa partner concentration 90 nM)
Method in brief: as §1

[14] = test system: PPARg DBDmut IVT, anti-PPARg (DBD mutation: PPARg1 K132A/R137A, NR concentration 270 nM)
Method in brief: as §1

[15] = test system: PPARg homodimer (NR concentration 180 nM)
Method in brief: as §1

[16] = test system: PXR:RXRa (NR concentration 270 nM, RXRa partner concentration 90 nM)
Method in brief: as §1

[17] = test system: PXR homodimer (NR concentration 270 nM)
Method in brief: as §1

[18] = test system: RARa:RXR (NR concentration 270 nM, RXRa partner concentration 90 nM)
Method in brief: as §1

[19] = test system: RARa homodimer (NR concentration 270 nM)
Method in brief: as §1

[20] = test system: RARb:RXRa (NR concentration 270 nM, RXRa partner concentration 90 nM)
Method in brief: as §1

| Sequence | PBM binding z-score [1] | PBM binding z-score [2] | PBM binding z-score [3] | PBM binding z-score [4] | PBM binding z-score [5] | PBM binding z-score [6] | PBM binding z-score [7] | PBM binding z-score [8] | PBM binding z-score [9] | PBM binding z-score [10] | PBM binding z-score [11] | PBM binding z-score [12] | PBM binding z-score [13] | PBM binding z-score [14] | PBM binding z-score [15] | PBM binding z-score [16] | PBM binding z-score [17] | PBM binding z-score [18] | PBM binding z-score [19] | PBM binding z-score [20] |
| --- | --- | --- | --- | --- | --- | --- | --- | --- | --- | --- | --- | --- | --- | --- | --- | --- | --- | --- | --- | --- |
| ATTGAAAGGTCGACGAGGTGAGTATACACCGTTT | 4.73 | 3.32 | 0.465 | 2.94 | 0.545 | 4.55 | 3.33 | 3.53 | 1.38 | 2.5 | 0.761 | 2.3 | 1.58 | 1.35 | 1.78 | 3.19 | 0.959 | 3.86 | 0.685 | 4.05 |
| ATCTCTAGGTAAGGCTCAGTTCAGTGAAGAACGC | 0.198 | 0.107 | 0.412 | 0.0703 | 0.35 | 0.125 | 0.0741 | 0.513 | 0.188 | 0.48 | 1.94 | 1.3 | 0.628 | 1.33 | 0.996 | 0.855 | 1.22 | 0.496 | 0.033 | 0.228 |
| GCTCGGAGGACAAGGTCAGAGCATTGTCCGTAGA | 1.99 | 1.75 | -0.445 | 1.15 | -0.84 | 2.48 | 0.798 | 1.67 | -0.55 | 0.636 | -0.234 | 0.996 | -1.46 | -0.733 | 0.964 | 1.69 | -0.0134 | 2.26 | -0.974 | 3.38 |
| ATCTCTACGTAAGACTCAGTTCAGTGAAGAACGC | 0.165 | 0.16 | 0.552 | 0.484 | 0.986 | 0.0277 | 0.265 | 0.146 | 0.213 | 0.131 | -0.086 | 0.118 | 0.872 | 1.57 | 0.776 | 1.09 | 1.22 | 0.208 | 0.199 | 0.279 |
| CCTATTAGATGACCATAAGGGCAACCGAAGCTCG | 0.824 | 0.35 | 0.303 | 0.273 | 0.565 | 0.419 | 0.753 | 0.324 | 0.147 | 0.0156 | -0.108 | 0.24 | 0.781 | -0.21 | 1.46 | 0.624 | 0.912 | 0.938 | 2.1 | 1.4 |
| TAGCCTAGGTCATGCGGGCCAGTATCGTGTCGGC | 3.99 | 3.03 | 0.667 | 1.41 | -0.226 | 3.06 | 1.67 | 2.29 | 0.00483 | 1.36 | 1.85 | 2.82 | -0.0878 | -0.59 | 0.211 | 1.41 | -0.532 | 2 | -0.99 | 3.49 |
| CCTTACGGGGCACTGACAGGTTATAGCATTTGGA | -0.345 | 0.0473 | -0.267 | 0.0491 | -0.831 | 0.455 | 0.465 | -0.156 | -0.0268 | -0.232 | 1.49 | 0.641 | -0.296 | -0.753 | 0.227 | -0.0592 | -0.274 | 0.21 | 0.0601 | 1.03 |
| ACTATTAGTTGACTTAGGGCAAGCGATACGACGC | 0.286 | 0.302 | 0.111 | 0.0469 | 0.509 | 0.124 | 0.824 | 0.206 | 0.267 | 0.144 | 0.209 | 0.768 | 0.636 | 1.04 | 0.596 | 0.255 | 0.294 | 0.775 | 0.794 | 0.892 |
| GGAACGAGGACAAGTTGATAGCAGAGTTTGATGG | 0.526 | -0.33 | -0.0892 | -0.534 | -0.685 | 0.0298 | 0.641 | -0.0478 | -0.0459 | -0.0367 | 0.934 | 0.446 | -0.104 | -0.565 | -0.282 | 0.0933 | 0.0308 | 0.108 | -0.522 | 1.32 |
| ATATGTAGGTTACATCCCGGTCATTCAGGCTATG | 1.09 | 3.77 | 3.88 | 1.83 | 1.18 | 3.66 | 4.96 | 4.25 | 1.8 | 3.35 | 7.52 | 7.38 | 2.01 | 2.46 | 1.78 | 1.39 | 0.762 | 1.6 | 0.487 | 1.99 |
| CCGACCGGGGCAAAGGTTACCATACTCAGTACGA | 2.32 | 2.1 | 0.433 | 2.47 | -1.02 | 4.89 | 8.71 | 7.68 | 6.28 | 7.92 | 0.771 | 3.62 | -1.08 | -1.57 | 1.59 | 2.84 | -0.256 | 4.81 | -0.0897 | 2.66 |
| ATCGAAAGGTCGAGGTGAGTTTAGAGAAAGGGAA | 4.34 | 3.68 | -0.00415 | 2.76 | 0.473 | 4.5 | 3.03 | 3.81 | 1.16 | 2.57 | 0.367 | 2.26 | 0.969 | 0.594 | 1.7 | 5.04 | 1.12 | 3.71 | 0.68 | 4.26 |
| ATCGAAAGGTCGTGAGGTGAGTGTACAGAAAGGC | 4.91 | 4.05 | 0.411 | 3.06 | 0.507 | 4.99 | 3.61 | 4.47 | 1.35 | 3.32 | 0.429 | 2.63 | 1.08 | 0.59 | 1.74 | 3.17 | 0.525 | 3.97 | 1.08 | 4.04 |
| CCGACTGGGGCAGAAAGGTTTCCATACCATCCGG | -0.743 | -0.804 | -0.629 | -1.01 | -1.31 | -0.642 | 0.629 | 0.229 | -0.72 | -0.258 | 1.64 | 0.908 | -1.84 | -1.79 | -0.677 | -0.755 | -0.948 | -0.82 | -1.09 | 0.352 |
